69 sequences from PubChem BioAssay AID1508600 (Functional Genomics Laboratory (NCATS/FGL), 2020) can be followed below.

Among all 53,000 sequences or so, about 3,700 (7%) were called active.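 Rule for the calls: active = gene knockdowns whose robust z-score for IL-1 alpha signal is at least 2 or at most -2, so actives lie on both sides; inactive = the rest.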 Many of the other results were omitted from the sample, so actives are more common in it than they were.

A short description of this assay: Components of the Cytosolic LPS Sensing Pathway: Gene Identification via Genome-wide siRNA Screen. To be noted: RAW264.7 macrophages, IL-1a HTRF, actives lie on both sides, screened at 100 nM (by protocol), cells primed 5 h with Pam3CSK4 first. From the text: Non-canonical inflammasome activation by cytosolic LPS is a critical component of the host response to Gram-negative bacterial infection, however we lack a comprehensive understanding of the cellular processes that control this pathway. Here we describe a genome-wide siRNA screen to identify genes regulating the mouse macrophage IL-1 alpha response to cytosolic LPS.
RAW264.7 cells were maintained in complete DMEM media, comprising DMEM with 4.5 g/L glucose, 10% FBS (Gemini Bio-Products, West Sacramento, CA), 2 mM Glutamine (Lonza) and 20 mM HEPES (Lonza), hereafter complete DMEM.
The RNAi screen was conducted in 384-well format using the Ambion Silencer Mouse Genome siRNA Library (#4391425), which consists of three unique, nonoverlapping, nonpooled siRNAs for each of 17,000 gene targets. siRNA reagents ([…]) were stamped into 384-well white flat-bottom microplates (Corning, 3570) using a Velocity11 VPrep liquid handling system (Agilent) integrated into a BioCel robotic platform (Agilent) in columns 1-22, leaving columns 23-24 empty for negative (Ambion, Negative control #1) and positive (mouse Casp4) controls, respectively. The median value of each plate's negative control column was used to normalize sample wells, and the positive control was used to assess transfection efficiency and assay performance.
Lipofectamine RNAiMAX Transfection Reagent ([…]; Invitrogen) was added in […] serum-free, antibiotic-free media to plate wells using a Thermo Scientific Matrix WellMate and Microplate Stacker. Plates were incubated for 45 min at room temperature to allow for the sufficient formation of siRNA-lipid complexes. Cells were seeded at a density of 1x10^4 cells per well in 20 microL media containing 20% (vol/vol) FBS without antibiotics. The final concentration of siRNA in each well was 100 nM. Cells were cultured for 48h at 37 degrees C in 5% CO2 before addition of […] of TLR ligand Pam3CSK4 for 5 hours. The medium was then removed, replaced with […] growth media and cell were transfected with […] of LipidA and TransIT-TKO (Mirus) for 24 hour. At the end of the LipidA treatment, […] of supernatant was transferred to a 384 Greiner Bio-one non-binding low volume plate and […] of IL-1a HTRF reagent (Cisbio, 62MIL1APEH) was added and incubated at room temperature overnight. The plates were read on an EnVision plate reader (PerkinElmer). Cell viability was measured by adding 20ul Cell Titer Glo to the original plate and running a luminescence read on the EnVision. The quantified IL-1a signal for each siRNA gene-targeted well was divided by the median of the negative control wells and multiplied by 100 to achieve a negative control normalized value for each well/siRNA. This normalized value was then used to generate a robust z-score by first taking the log of each value and then by subtracting the median and dividing by the […].
For orientation: In TR-FRET formats the signal depends on donor and acceptor labels being close together.
On to CCUUAUGGAUUUAGCAUCATT against Lamb3, for which the z-score was 0.917 (inactive).

As to GGAUCCUCGGGAGUACAUGTT against Crybg3, the z-score is 0.287 (inactive).

GCUGCUGGAGUGCAACUAATT against Tradd: the z-score was 0.391 (inactive).

For the sequence GGAAUUGGUUCAGAAAUAUTT against Rtn4, the z-score was 3.09 (active).

As to GGGAAGUGGGAUUCCUAAGTT against Fam220a, the z-score is 0.218 (inactive).

Turning to GGAGAUCAUGCUCAAGAACTT against Dgke, the z-score was 0.176 (inactive).

In the case of GCAAAAAGGCAGUAUUCUATT against Atp23, the z-score is 0.449 (inactive).

Regarding GGAAAUGCCAUCGUCAUUUTT against Gpr1, the z-score was 2.66 (active).

As for GGUGGAGAAAUCUGCUAAUTT against Lta4h, the z-score was 1.99 (inactive).

GGGUUUUCAAAGACAAGAUTT against Frmd6: the z-score was 1.47 (inactive).

With GGAGAUGAAAAAAACGAGCTT against Rxylt1, the z-score is -0.222 (inactive).

Consider CGACUGGAAUCUAAUAACUTT against Fgf2, for which the z-score is 0.987 (inactive).

Take CCCUUUCGAGGUGGUAAAATT against Slc25a21: the z-score is 0.11 (inactive).

Turning to CCUGCAUUAUUUAUGAAAGTT against Mfap3l, the z-score was -0.449 (inactive).

As for GGCUUGUUCAAGAGAAGAUTT against Slc25a41, the z-score was 0.177 (inactive).

Regarding GACAAAACAAUUUCCUAUGTT against Olfr805, the z-score was -0.318 (inactive).

As to GGAUCUUUCCUGAUUUAUATT against Ggt5, the z-score is 0.989 (inactive).

As for GGAUAAGAAGCGAUUUGAATT against Rcn2, the z-score is -0.294 (inactive).

On to GGCUGUUUUCUAUCCUAGGTT against Cd207, for which the z-score is -2.82 (active).

Regarding CCUUCAUUGGUUAGCAUGUTT against Rbl2, the z-score was -0.424 (inactive).

For the sequence GCAGCAGUGAAAUAGCUUCTT against Eya1, the z-score was -0.643 (inactive).

In the case of CGGAUUCAGUAUUAGCAAUTT against Ogt, the z-score was -2.4 (active).

On to GGCAAAAGCGAAGAAUUUATT against E2f5, for which the z-score is 2.69 (active).

In the case of CCUUCUAGAGUACAUCAUATT against Prl7d1, the z-score is 0.298 (inactive).

Turning to CCAGAUAAUAAUUUGGAUGTT against Dhx9, the z-score was 0.0852 (inactive).

In the case of GGGAUAGUUACCUAAGACATT against Adarb2, the z-score is 0.593 (inactive).

With GGCUCCAAAUCAAACUCUATT against Eif4e3, the z-score is 2.19 (active).

GGAACACCACCUUAGAGAUTT against Hnrnpa2b1: the z-score is 1.52 (inactive).

Turning to CCAUGGCUUACGAGAGACATT against Mavs, the z-score was -0.884 (inactive).

For the sequence GCCAUUCACGACCCACUACTT against Olfr1095, the z-score is -0.102 (inactive).

Turning to GGCAACAAUGGUUGUCUUGTT against Ctsr, the z-score is 0.515 (inactive).

For “GAGUGAGCAAAUACCAGUUTT against 1700001J03Rik”, the z-score was 2.52 (active).

Turning to GGGAGCCAUUUUUACAGACTT against Ffar4, the z-score was 0.405 (inactive).

Consider GGAAGAAGAAGACCAGGGATT against Parvb, for which the z-score is -0.0188 (inactive).

With CCUCAAGGCAGUUCAUAUUTT against Zfp790, the z-score is -0.334 (inactive).

On to GGGAACGCAACAUUUCUCCTT against Oxld1, for which the z-score was 2.34 (active).

GGGAAAAAAAAAAAUCACCTT against Syne3: the z-score is -0.254 (inactive).

Consider GGCAGAUGUAUGAAAUCUUTT against Fancc, for which the z-score was -0.196 (inactive).

With “GGAUCUUCCUCAUCACCCUTT against Ube4a”, the z-score was 0.657 (inactive).

For GGAGGGACUUACCACAAGGTT against Timeless, the z-score was 0.282 (inactive).

Take GGCAAAAAGGGAUGUUACCTT against Map1lc3b: the z-score was -0.221 (inactive).

For the sequence GGUUGAUGACAACAAGAAATT against Rps12, the z-score was -0.368 (inactive).

With GGGUAUUCUGUGUGUUACUTT against Hsd3b1, the z-score was 2.06 (active).

As for GCUGAAAACUAGUCAGUCCTT against Epn3, the z-score was -1.07 (inactive).

As to GGGCUACUCAGCCUAUAGUTT against Asic4, the z-score was 1.22 (inactive).

Consider GGGAUUUAGCACAAGAUACTT against Brinp3, for which the z-score is 0.606 (inactive).

As to GCCAAGCUUACUCAGAUUUTT against Mslnl, the z-score was 2.45 (active).

As for GGCGUAUUUGUCAUUUCUUTT against Dis3l, the z-score was 0.013 (inactive).

In the case of GGAAAAUUACAGAAUUGGATT against Dnali1, the z-score is 0.323 (inactive).

GGCAAUUCAAACAAUGCAGTT against Orm1: the z-score was -1.41 (inactive).

For the sequence GGUAAUCCUGACUUCGUGGTT against Asb17, the z-score is 0.915 (inactive).

Take CGUGGUACACUGAAGACUUTT against Mmp1a: the z-score was 2.3 (active).

For GCUGAUUAACCCUCAGUAUTT against Gpc6, the z-score was -0.531 (inactive).

On to GCUUCAAUGAGGAGUAUCUTT against Smpdl3b, for which the z-score was -0.617 (inactive).

With GGAUGAAUGCAGCUUCCAUTT against Myh14, the z-score was 2.35 (active).

With GGAAAGAAGCAACCACUUCTT against 4833439L19Rik, the z-score was 0.403 (inactive).

In the case of GGAUUUGAGGUUUUAGGAATT against Qtrt2, the z-score is -0.0174 (inactive).

Consider GGAGCUAGCUGAGUUCAUGTT against Arhgap4, for which the z-score is 1.22 (inactive).

Turning to GGUUGAUCGUGUCAUGUAGTT against Poc1b, the z-score is 0.0595 (inactive).

As to CCAUGCAGCAAAUCGAGUUTT against Klk1b5, the z-score was 0.912 (inactive).

For the sequence GGCUAUGCUUCUUUCCUUUTT against Cfhr1, the z-score is 0.846 (inactive).

Turning to GGACUUGAUCAAUGGCUAUTT against Wscd1, the z-score was -0.043 (inactive).

Consider GGACAGUUUACUCCAGAUATT against Foxc1, for which the z-score was 2.84 (active).

For GGGACAACCCAUCAACAAUTT against Catsper1, the z-score is -0.614 (inactive).

As for CGAGCUAACAGCAUUGCUGTT against Ajuba, the z-score was 0.532 (inactive).

With “CCUAACGGUCAGAAGUUGATT against Ccng1”, the z-score was 0.39 (inactive).

For GGAUUCUAGGAGAGAAUCATT against Cplx3, the z-score is 0.897 (inactive).

On to GGUGAUUGUCAAGAUUAUGTT against Olfr651, for which the z-score was -2.1 (active).

Regarding GGUUCUUGUUCAUUCUCUUTT against Slc4a4, the z-score was -0.0837 (inactive).
